Screens from PubChem.
Only some compounds are listed: those with a hit (about 7.4% of all), similar ones and a draw of the others.
FLuc modulator: firefly luciferase modulation, counter-screen for miR-21 project | purified FLuc, Km substrates, luminescence inhibition | Potency, µM (series often up to 57.5 µM), actives largely listed as inhibitors | hit rate 6.9% among 360,000; further: nearly all actives have a fitted effect of over 55% in size
Target sequence (P08659 whole entry, looked up): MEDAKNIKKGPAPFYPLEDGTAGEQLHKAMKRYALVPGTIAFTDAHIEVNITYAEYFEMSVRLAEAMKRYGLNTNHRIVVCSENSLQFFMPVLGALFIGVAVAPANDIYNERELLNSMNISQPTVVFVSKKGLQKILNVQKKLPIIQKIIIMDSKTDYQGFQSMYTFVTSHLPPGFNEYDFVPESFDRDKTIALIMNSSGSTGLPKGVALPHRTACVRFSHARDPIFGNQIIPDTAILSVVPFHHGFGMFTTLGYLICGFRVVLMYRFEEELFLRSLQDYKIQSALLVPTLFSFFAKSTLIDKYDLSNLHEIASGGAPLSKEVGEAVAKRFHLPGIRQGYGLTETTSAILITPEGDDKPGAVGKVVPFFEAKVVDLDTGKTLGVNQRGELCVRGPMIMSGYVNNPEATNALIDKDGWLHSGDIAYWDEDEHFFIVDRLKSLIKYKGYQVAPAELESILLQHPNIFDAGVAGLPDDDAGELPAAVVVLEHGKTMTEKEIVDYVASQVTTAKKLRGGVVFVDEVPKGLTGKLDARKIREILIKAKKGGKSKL
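Purified P. pyralis luciferase (10nM final) with 10uM D-luciferin and 10uM ATP (Km levels) in 50mM Tris acetate pH 7.5, 10mM Mg acetate, 0.01% Tween-20, 0.05% BSA; qHTS 6-point titration, ~60 µM downward; luminescence read.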
Rab9 promoter act: Rab9 promoter activation | AID 485297 | hit rate 2.8% among 320,000 | Huh7 Rab9 promoter-luciferase reporter, luminescence, 24 h | Potency, µM (highest dose often 9.22 µM), usual class: activators; further: nearly all actives have a fitted effect of over 60% in size
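Cells were plated at 1500 per well in reduced-serum medium with 10% FBS and left 2 h. Compound in DMSO was then added for 24 h at 37 °C. Reporter signal was read by luminescence after 10 min with luciferase detection reagent.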
NPC1 promoter act: activators of NPC1 promoter | Huh7 NPC1 promoter luciferase reporter, 24 h | Potency, µM (titrated, usually from 9.22 µM), usual class: activators | hit rate 2.4% among 320,000; further: nearly all actives have a fitted effect of over 60% in size
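Cells: Huh7 expressing luciferase under the NPC1 promoter, 1500/well. Seeded 2 h, compound added, incubated 24 h at 37 °C. Luciferase reagent, 10 min ambient, then luminescence.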
ELG1 genotoxic: genotoxicity induction in ELG1-luciferase HEK293T cells. AID 504466. hit rate 1.3% among 330,000. HEK293T ELG1-luciferase reporter, luminescence, 16 h. Potency, µM (doses to about 46 µM), actives largely listed as activators; further: nearly all actives have a fitted effect of over 60% in size
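16 hr compound incubation (37 °C, 5% CO2) of HEK293T cells carrying luciferase-tagged ELG1; luciferase then measured by ONE-Glo luminescence after 30 min at RT.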
SMN2 splice enh: increases expression of the SMN2 splice variant | HEK293 SMN2-luciferase splicing reporter, luminescence, 30-36 h | hit rate 2.8% among 210,000 | Potency, µM (titrated, usually from 46.1 µM), actives largely listed as activators; further: nearly all actives have a fitted effect of over 55% in size
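HEK293 cells carry an SMN2 minigene-luciferase reporter in which exon 7 inclusion puts luciferase in frame. Cells were seeded at 2000 cells/well, attached for 10-12 hours, then exposed to compounds for 30-36 hours at 37C before ONE-Glo luminescence.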
p53 reactivation: re-activators of mutant p53. H1299 p53-A138V BP100-luciferase reporter, luminescence, 24 h. Potency, µM (series often up to 92.2 µM), usual class: activators. hit rate 0.063% among 320,000. AID 504706; further: nearly all actives have a fitted effect of over 45% in size
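p53-null H1299 cells stably carrying temperature-sensitive p53-A138V and a BP100-luciferase reporter were pinned with compounds (4-point, 1:5 series) and held 24 hrs at 37 deg C. Luminescence was read 10 min after detection reagent.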
Hits are given with their value; i = inactive; ? = inconclusive; nt = not tested or not shown; [ ] = remark or other dose. The call rests on the fitted dose curve; in most records, active means well fitted curve in the direction sought with a large enough effect; inconclusive means small, poorly fitted or top-dose-only effect, or another doubt; inactive means no such curve, though single readings can be large; an effect the other way counts as inactive or inconclusive.

SMILES	FLuc modulator	Rab9 promoter act	NPC1 promoter act	ELG1 genotoxic	SMN2 splice enh	p53 reactivation
CCc1nnc(NS(=O)(=O)c2ccc(Nc3ccc([N+](=O)[O-])c4nonc34)cc2)s1	15.1µM	i	i	i	i	i
CCOc1ccc(S(=O)(=O)N2CCC(C(=O)N3CCN(c4ccccc4F)CC3)CC2)cc1C	i	i	i	i	nt	i
COC(=O)c1ccc(-c2nc3ccccc3o2)cc1	1.9µM	0.63µM	3.5µM	?	?	i
CCOc1ccc(NC(=O)c2cc(C)nc3c2c(C)nn3-c2ccc(C)cc2)cc1	i	nt	nt	nt	nt	nt
CC(C)(C)c1ccc(C(=O)NCCCNC(=O)c2cccnc2)cc1	16.9µM	?	i	i	nt	i
CC(=O)c1cccc(NC(=O)c2cc3c(s2)-c2c(C)cccc2OC3)c1	i	nt	nt	nt	i	nt
CN(C)/C=C/C(=O)c1ccccc1OCc1cnc(Cl)s1	i	i	i	i	i	i
COc1cccc(/C=C/C(=O)OCC(=O)Nc2ccc(Cl)c(S(=O)(=O)N(C)C)c2)c1	11µM	i	i	i	i	i
O=C1CCCC/C1=C/Nc1cccc(C(F)(F)F)c1	?	i[1.84 µM]	i	i	i	i
CSCC[C@@H](N)C(=O)O	nt	nt	nt	nt	i	nt
Cc1ccc(OCc2cc(C(=O)NCCn3cccn3)no2)cc1C	?	i	i	i	nt	i
CCOc1ccccc1NC(=O)Nc1ccccn1	i	i	i	i	nt	i
Cc1ccc(NC(=O)Nn2cnnc2)cc1Cl	i	i	i	i	nt	i
Cc1ccc(Oc2c(C(F)(F)F)oc3cc(OCC(=O)NC4CCCCC4)ccc3c2=O)cc1	i	nt	nt	nt	i	nt
Cc1ccc(-c2cc(C(=O)N3CCOCC3)no2)cc1	0.54µM	0.32µM	0.32µM	?	nt	i
Cc1nn(CC(=O)NCc2ccc(F)cc2)c2ccccc12	i	nt	nt	nt	nt	nt
COc1cccc(/C=C/C(=O)Nc2cccc(C(C)=O)c2)c1OC	3µM	2.8µM	3.2µM	i	18µM	i
O=C(c1cc2ccccc2oc1=O)N(Cc1ccccc1)C1CCS(=O)(=O)C1 (stereo not given)	21.3µM	?	?	?	i	i
COC(=O)c1ccccc1NC(=O)[C@H]1O[C@@H]2OC(C)(C)O[C@@H]2[C@H]2OC(C)(C)O[C@H]21	i	nt	nt	nt	i	nt
O=C1c2ccccc2-c2cc([N+](=O)[O-])c([N+](=O)[O-])cc21	nt	nt	nt	nt	i[9.22 µM]	nt
COc1ccc(CCN(C)C(=S)NC(=O)c2ccc(F)cc2Cl)cc1OC	i	i	i	i	i	i
Cc1nnc(NC(=O)c2sc3ccccc3c2Cl)s1	0.38µM	1µM	1.3µM	?	13µM	i
CC(=O)Nc1ccc(NC(=O)c2ccc(-n3c(C)ccc3C)cc2)cc1	21µM	i	i	?	nt	25µM
CCCCCc1nnc(N)s1	i	i	i	i	i	i
Cc1ccc2c(CC(=O)Nc3sccc3C(N)=O)coc2c1	11µM	2.8µM	2µM	?	?	i
SMILES	FLuc modulator	Rab9 promoter act	NPC1 promoter act	ELG1 genotoxic	SMN2 splice enh	p53 reactivation
COc1cccc(NC(=O)CNC(=O)c2ccccc2)c1	i	i	i	?	i	?
O=[N+]([O-])c1ccccc1NC(=S)N/N=C/c1ccc(O)c(O)c1	19µM	?	?	3.66µM	nt	?
O=C(Nc1cc2c(cc1C(=O)O)OCCCO2)c1ccc(F)cc1F	21.3µM	i	i	?	nt	i
COC(=O)c1ccc(NC(=S)NC2CC3CCC2C3)cc1 (stereo not given)	21µM	i	i	i	?	?
COc1cc2[nH]c(C(=O)N3CCc4ccccc43)cc2c(OC)c1OC	17µM	?	i	?	nt	i
Cc1ccccc1CN1CCCN(CC(=O)Nc2ccc(F)cc2)S1(=O)=O	i	nt	nt	nt	nt	nt
COc1ccc([N+](=O)[O-])cc1NS(=O)(=O)Cc1ccccc1	i	i	i	i	nt	nt
COc1cc(C(=O)Nc2cccc(NC(=O)c3cccs3)c2)cc(OC)c1OC	24µM	i	i	i	nt	i
COc1cc(C(=O)Nc2ccc3oc(-c4ccc(C)c(Br)c4)nc3c2)cc(OC)c1OC	i	nt	nt	nt	i	nt
